Laboratory results from PubChem BioAssay.
The source made the active and inactive calls.

Legend:
[1] = E. coli DRC41 culture turbidity changes, primary screen, E. coli filamentation inducer project, strain DRC41, OD650, 48 h (AID 1152);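 note: E. coli MC1000 strain DRC41 lacking acrAB efflux pump and sulA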; conditions: E. coli DRC41 (acrAB sulA), higher = more signal, called active from +8 up or from −8 down
[2] = small-molecule binders of probe aLefty1, primary screen, biochemical, small-molecule microarray, 635/667 nm fluorescence (AID 1153); conditions: higher = more signal;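 note: score merges spot fluorescence with signal-to-noise ratio from the scanned slide images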
[3] = PSAC antagonists in infected red cells, primary screen, cell-based, P. falciparum Indochina, OD700, 1 h (AID 1154); conditions: P. falciparum Indochina infected RBC osmotic lysis, higher = more signal, called active from +8 up or from −8 down
[4] = PSAC antagonists in infected red cells, primary screen, cell-based, P. falciparum Indochina, OD700, 2 h (AID 1155);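 note: lysis reports solute entry through the parasite surface anion channel PSAC; channel blockers reduce lysis of infected cells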; conditions: P. falciparum Indochina infected erythrocytes, osmotic lysis OD700; higher = more signal, called active from +8 up or from −8 down
[5] = osmotic lysis modulators in infected erythrocytes, primary screen, PSAC antagonist project, cell-based, P. falciparum Indochina, OD700, 3 h (AID 1156); conditions: higher = more signal, called active from +8 up or from −8 down
[6] = PSAC antagonists in infected red cells, primary screen, cell-based, P. falciparum Indochina, OD700, 18 h (AID 1157); conditions: P. falciparum Indochina infected erythrocytes, osmotic lysis OD700, 18 h; higher = more signal, called active from +8 up or from −8 down
[7] = modulators of S6 phosphorylation in cells, primary screen, cell-based, A549, cytoblot, luminescence, serum-stimulated (AID 1158); conditions: A549 phospho-S6 cytoblot, 5 h, higher = more signal;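 note: serum-stimulated A549 lung adenocarcinoma cells; signal is phosphorylated S6 detected by cytoblot immunostaining with HRP secondary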
[8] = molecular target: NADPH oxidase 2 (Homo sapiens) (UniProt P04839); assay: NOX2-dependent H2O2 signal modulators, primary screen, NOX inhibitor project, cell-based, HEK293-NOX2, PMA-stimulated, Amplex Red fluorescence (AID 1159); conditions: 45 min, higher = more signal, called active from +8 up or from −8 down; note: test concentration not given here
[9] = molecular target: NADPH oxidase 4 (Homo sapiens) (UniProt Q9NPH5); assay: NOX4-dependent H2O2 signal modulators, primary screen, NOX inhibitor project, cell-based, HEK293-NOX4, tetracycline-induced, Amplex Red fluorescence (AID 1160); conditions: 45 min, higher = more signal, called active from +8 up or from −8 down
[10] = molecular target: NADPH oxidase 5 (Homo sapiens) (UniProt Q96PH1); assay: NOX5-dependent H2O2 signal modulators, primary screen, NOX inhibitor project, cell-based, HEK293-NOX5, Amplex Red fluorescence (AID 1161); conditions: HEK293-NOX5, ionomycin, 45 min, higher = more signal
[11] = A549 cell viability effects, profiling panel, calcein-AM fluorescence, 48 h, basal (AID 1162); conditions: higher = more signal; note: test concentration not given here
[12] = adipocyte viability effects, profiling panel, cell-based, 3T3-L1 adipocytes, calcein-AM fluorescence, 48 h, basal (AID 1163); conditions: 3T3-L1 adipocytes viability, higher = more signal; note: test concentration not given here
[13] = HepG2 cell viability effects, profiling panel, calcein-AM fluorescence, 48 h, basal (AID 1164); conditions: higher = more signal; note: test concentration not given here
[14] = MM1S cell viability effects, profiling panel, calcein-AM fluorescence, 48 h, basal (AID 1165); conditions: higher = more signal;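 note: viability of MM1S multiple myeloma cells under basal unstimulated conditions; test concentration not given here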
[15] = basal RPMI8226 viability, no added stimulus, profiling panel, cell-based, calcein-AM fluorescence, 48 h, PK04 Diversity Set (AID 1166); conditions: RPMI8226 myeloma viability, higher = more signal;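 note: cells grown under basal conditions without added stimulus; test concentration not given here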
[16] = basal HepG2 mitochondrial membrane potential changes, profiling panel, cell-based, JC-1 fluorescence, 24 h, 100 nL compound (AID 1167); conditions: higher = more signal; note: test concentration not given here
[17] = basal 3T3-L1 adipocyte mitochondrial potential changes, profiling panel, cell-based, JC-1 fluorescence, 3T3-L1 adipocytes, 24 h, 100 nL compound (AID 1168); conditions: JC-1 mitochondrial fluorescence, higher = more signal, called active from +8 up or from −8 down; note: test concentration not given here
[18] = basal RPMI8226 mitochondrial membrane potential changes, profiling panel, cell-based, JC-1 fluorescence, 24 h, 100 nL compound (AID 1169); conditions: RPMI8226 myeloma, JC-1 mitochondrial potential fluorescence, higher = more signal; note: test concentration not given here
[19] = basal MM1S mitochondrial membrane potential changes, profiling panel, cell-based, JC-1 fluorescence, 24 h, 100 nL compound (AID 1170); conditions: higher = more signal; note: test concentration not given here
[20] = A549 lung cancer cell viability effects, profiling panel, resazurin fluorescence, 24 h, PK04 Diversity Set (AID 1171); conditions: higher = more signal, called active from +8 up or from −8 down; note: test concentration not given here

NADPH oxidase 2 (Homo sapiens), sequence (P04839 whole entry, looked up): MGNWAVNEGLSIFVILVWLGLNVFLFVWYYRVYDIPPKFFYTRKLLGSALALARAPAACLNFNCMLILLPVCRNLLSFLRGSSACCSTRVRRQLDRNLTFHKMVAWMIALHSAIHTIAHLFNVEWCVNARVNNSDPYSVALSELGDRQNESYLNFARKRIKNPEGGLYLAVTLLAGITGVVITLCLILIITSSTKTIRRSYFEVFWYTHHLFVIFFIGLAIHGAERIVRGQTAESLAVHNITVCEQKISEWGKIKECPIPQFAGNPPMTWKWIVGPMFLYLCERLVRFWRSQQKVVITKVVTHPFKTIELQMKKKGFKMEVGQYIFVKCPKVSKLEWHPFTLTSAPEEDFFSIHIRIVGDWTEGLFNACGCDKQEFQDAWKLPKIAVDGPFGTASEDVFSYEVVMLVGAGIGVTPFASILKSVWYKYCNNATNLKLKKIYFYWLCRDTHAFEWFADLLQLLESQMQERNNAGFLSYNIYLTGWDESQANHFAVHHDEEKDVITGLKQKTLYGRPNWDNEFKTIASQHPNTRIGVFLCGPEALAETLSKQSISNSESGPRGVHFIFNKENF
NADPH oxidase 4 (Homo sapiens), sequence (Q9NPH5 whole entry, looked up): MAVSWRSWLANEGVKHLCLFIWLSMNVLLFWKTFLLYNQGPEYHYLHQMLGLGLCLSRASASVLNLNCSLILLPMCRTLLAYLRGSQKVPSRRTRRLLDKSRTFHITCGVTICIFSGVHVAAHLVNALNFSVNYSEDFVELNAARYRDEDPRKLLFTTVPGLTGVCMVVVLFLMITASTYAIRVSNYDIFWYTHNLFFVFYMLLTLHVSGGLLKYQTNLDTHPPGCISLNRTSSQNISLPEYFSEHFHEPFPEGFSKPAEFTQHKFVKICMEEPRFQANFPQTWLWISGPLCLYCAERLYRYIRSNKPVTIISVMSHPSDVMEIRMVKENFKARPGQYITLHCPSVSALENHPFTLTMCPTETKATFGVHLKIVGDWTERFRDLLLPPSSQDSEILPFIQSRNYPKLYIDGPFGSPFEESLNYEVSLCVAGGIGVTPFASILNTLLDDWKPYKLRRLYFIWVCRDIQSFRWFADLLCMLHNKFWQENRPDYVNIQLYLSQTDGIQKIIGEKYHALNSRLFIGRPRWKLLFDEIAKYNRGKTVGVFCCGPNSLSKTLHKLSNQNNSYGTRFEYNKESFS
NADPH oxidase 5 (Homo sapiens), sequence (Q96PH1 whole entry, looked up): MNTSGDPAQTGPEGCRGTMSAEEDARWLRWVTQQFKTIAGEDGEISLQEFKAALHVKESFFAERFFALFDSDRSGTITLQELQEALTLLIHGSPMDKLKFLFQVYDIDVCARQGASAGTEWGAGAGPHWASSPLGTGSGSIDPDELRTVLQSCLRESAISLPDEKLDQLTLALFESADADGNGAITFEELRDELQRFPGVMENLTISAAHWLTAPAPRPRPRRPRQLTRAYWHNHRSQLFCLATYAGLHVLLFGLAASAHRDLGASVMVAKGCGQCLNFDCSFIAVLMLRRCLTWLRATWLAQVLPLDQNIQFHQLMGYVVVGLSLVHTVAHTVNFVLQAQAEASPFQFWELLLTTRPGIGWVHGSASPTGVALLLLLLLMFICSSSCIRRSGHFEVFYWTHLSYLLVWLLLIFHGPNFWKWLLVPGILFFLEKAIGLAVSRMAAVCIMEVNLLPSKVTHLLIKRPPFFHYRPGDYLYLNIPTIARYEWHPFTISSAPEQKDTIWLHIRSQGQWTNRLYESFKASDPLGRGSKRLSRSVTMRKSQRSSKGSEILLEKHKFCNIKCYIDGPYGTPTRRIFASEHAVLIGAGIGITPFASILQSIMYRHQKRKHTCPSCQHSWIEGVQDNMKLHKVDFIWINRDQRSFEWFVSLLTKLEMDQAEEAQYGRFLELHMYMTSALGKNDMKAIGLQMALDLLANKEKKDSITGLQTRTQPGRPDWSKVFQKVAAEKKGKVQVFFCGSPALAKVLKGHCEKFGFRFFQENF

Row | SMILES | z-score [1] | composite z-score [2] | z-score [3] | z-score [4] | z-score [5] | z-score [6] | z-score [7] | z-score [8] | z-score [9] | z-score [10] | z-score [11] | z-score [12] | z-score [13] | z-score [14] | z-score [15] | z-score [16] | z-score [17] | z-score [18] | z-score [19] | z-score [20]
1 | COc1ccc([Si](C)(C)[C@H]2[C@H](CC(=O)N(CCO)Cc3ccccc3)O[C@@]3(C(=O)N(C)c4c(Br)cc(C)cc43)[C@@H]2C)cc1 | -0.0939 (inactive) | 0.0774 | 18.4 (active) | 3.21 (inactive) | 0.0319 (inactive) | 1.11 (inactive) | 1.83 | -2.5 (inactive) | -0.577 (inactive) | -0.876 | -3.51 | -0.346 | -4.11 | -2.75 | -4.66 | -2.26 | 0.0268 (inactive) | -1.07 | -2.16 | -1.02 (inactive)
2 | COCCOC(=O)N1C(=O)[C@@]2(c3cc(C#CCCO)ccc31)[C@H](c1ccc(OCCO)cc1)N1[C@H](c3ccccc3)[C@H](c3ccccc3)OC(=O)[C@H]1[C@@H]2C(=O)Nc1nc2ccccc2s1 | -0.0929 (inactive) | 0.181 | 3.74 (inactive) | 1.5 (inactive) | 0.258 (inactive) | 0.678 (inactive) | -0.115 | 1.58 (inactive) | 1.26 (inactive) | 1.43 | -0.255 | 0.561 | 0.779 | -0.981 | -0.0413 | -3.68 | -1.38 (inactive) | -0.78 | -1.81 | -0.5 (inactive)
3 | C=CCOC(=O)[C@@H]1[C@H]2C(=O)O[C@H](c3ccccc3)[C@H](c3ccccc3)N2[C@H](c2ccc(OCCOC(=O)[C@@H]3C[C@@H]4C(=O)N[C@@H](CCCC[N+](C)(C)C)C(=O)N4[C@@H]3c3ccc(O)cc3)cc2)[C@@]12C(=O)Nc1ccc(I)cc12 | 0.0995 (inactive) | 0.668 | 0.321 (inactive) | 1.12 (inactive) | 3.11 (inactive) | 0.0802 (inactive) | -1.27 | 2.43 (inactive) | 0.0539 (inactive) | 0.718 | -0.602 | 0.751 | -0.495 | -2.03 | -1.7 | -1.87 | -0.582 (inactive) | -0.657 | -1.1 | 0.0416 (inactive)
4 | COCCOC(=O)N1C(=O)[C@@]2(c3cc(C#CC4=CCCCC4)ccc31)[C@H](c1ccccc1OCCO)N1[C@H](c3ccccc3)[C@H](c3ccccc3)OC(=O)[C@H]1[C@@H]2C(=O)N1CCN(c2ncccn2)CC1 | 0.978 (inactive) | 1.04 | 1.04 (inactive) | -0.579 (inactive) | 0.281 (inactive) | -0.492 (inactive) | 0.65 | 0.976 (inactive) | 0.868 (inactive) | 1.32 | -1.17 | 0.956 | 0.195 | -0.118 | -1.92 | 0.259 | 2.14 (inactive) | -0.423 | -1.19 | 0.753 (inactive)
